# Screens (PubChem BioAssay)
# An excerpt weighted towards active compounds, which were near 2.4% of everything screened.
# Cruzain inh noDet – qHTS Assay for Promiscuous and Specific Inhibitors of Cruzain (without detergent) | Cruzipain (Trypanosoma cruzi), P25779 | purified cruzain, Z-FR-AMC fluorescence, no detergent | Potency, µM, usual class: inhibitors | hit rate 2.3% among 200,000 | AID 1476, 2009; further: nearly all actives have a fitted effect of over 40% in size
# Target sequence (P25779 123-467 limits assumed): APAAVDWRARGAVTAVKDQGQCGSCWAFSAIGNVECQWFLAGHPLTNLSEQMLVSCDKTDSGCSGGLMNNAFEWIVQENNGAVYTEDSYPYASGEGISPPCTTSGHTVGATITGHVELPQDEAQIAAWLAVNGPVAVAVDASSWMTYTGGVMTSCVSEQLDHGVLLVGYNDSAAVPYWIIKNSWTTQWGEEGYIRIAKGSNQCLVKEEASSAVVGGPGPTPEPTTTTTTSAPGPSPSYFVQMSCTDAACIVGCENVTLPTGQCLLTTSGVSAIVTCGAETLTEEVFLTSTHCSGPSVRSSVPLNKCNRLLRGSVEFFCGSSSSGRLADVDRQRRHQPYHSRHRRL
#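 Purified cruzain at 1.5 nM, pre-incubated 15 min with compound at room temperature in 100 mM sodium acetate pH 5.5, 5 mM DTT, 0.00005% Triton X-100. Reaction started with 2 uM Z-FR-AMC; AMC fluorescence increase over 60 s gives rate.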
# Cruzain Triton – qHTS Assay for Promiscuous and Specific Inhibitors of Cruzain (with detergent) | Potency, µM, most hits filed as inhibitors | purified cruzain, Z-FR-AMC fluorescence, 0.01% Triton | Cruzipain (Trypanosoma cruzi), P25779 | hit rate 0.43% among 200,000; further: nearly all actives have a fitted effect of over 40% in size
#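 Read-out: AMC fluorescence (360 nm excitation, 450 nm emission), four reads over 2 min, first-to-third difference used. Conditions: cruzain 1.5 nM, Z-FR-AMC 2 uM, pH 5.5 acetate, 5 mM DTT, 0.01% Triton X-100.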
# A number is an active result; . = inactive; ? = inconclusive. The call rests on the fitted dose curve; in most records, active means well fitted curve in the direction sought with a large enough effect; inconclusive means small, poorly fitted or top-dose-only effect, or another doubt; inactive means no such curve, though single readings can be large; an effect the other way counts as inactive or inconclusive.
SMILES,Cruzain inh noDet,Cruzain Triton
C=CCSc1nnc2c(n1)OC=Nc1ccc(Br)cc1-2,25µM,.
O=C(NC(=S)Nc1ccccc1N1CCOCC1)c1ccco1,.,.
O=c1/c(=C\c2ccc(O)cc2)sc2n1C(c1ccccc1)C(c1ccccc1)=NN=2 (stereo not drawn),25µM,.
O=C(Nc1ccc2oc(-c3cccnc3)nc2c1)c1ccc(-c2cccc(OC(F)(F)F)c2)o1,.,.
Cc1ccc(N2CCN(S(=O)(=O)c3ccc(Cl)c4ccccc34)CC2)c(C)c1,10µM,.
COc1ccc(-c2cn3c(n2)sc2cc(C(=O)NCCC4=CCCCC4)ccc23)cc1,.,.
CCOc1ccc(S(=O)(=O)c2c(C(=O)c3ccc(CC)cc3)cnc3ccc(C)cc23)cc1,20µM,.
Oc1ccc(Br)cc1-c1cc(-c2ccc(Cl)cc2)n[nH]1,32µM,.
O=C(CNc1cccc2ccccc12)N/N=C/c1cccc(Oc2ccccc2)c1,20µM,.
Cc1cc(O)c(C(C)C)cc1CN1CCCCC1,.,.
CCOc1ccc(NC(=O)COC(=O)c2ccc3c(c2)C(=O)N(CCc2ccccc2)C3=O)cc1,?,.
COc1ccc(C(C)NC(=O)c2ccccc2)cc1 (stereo not drawn),.,.
COc1ccccc1N(O)C1CC(=O)N(c2ccc(Br)cc2)C1=O (stereo not drawn),?,.
CCOC(=O)c1cc(-c2ccc(OC)c(S(=O)(=O)NC3CCCCC3)c2)on1,.,.
O=C(Nc1sc2c(c1-c1nc3ccccc3[nH]1)CCCC2)C1CCCC1,13µM,.
CCOC(=O)Cc1cc(=O)n(-c2nc3ccccc3s2)[nH]1,?,17.8µM
C=Cc1c(C)/c2[n-]/c1=C\c1[n-]c(c(CC)c1C)/C=c1\[n-]c3c(c1C)C(=O)C(C(=O)[O-])C=3c1[n-]c(c(C)c1CCC(=O)[O-])\C=2.[Cu].[Na+].[Na+] (stereo not drawn),.,?
CC(=O)OCC(=O)[C@@]1(O)CCC2C3C[C@H](C)C4=CC(=O)C=CC4(C)C3C(O)CC21C (stereo partly drawn),.,.
O=C(C[n+]1ccc2ccccc2c1)c1ccc2ccc3ccccc3c2c1,3.2µM,.
COc1ccc(-c2nnc(CSc3nc4ccccc4c(=O)n3C)o2)cc1OC,?,.
Cc1ccc(SCc2ccc(C(=O)Nc3cccc([N+](=O)[O-])c3)cc2)cc1,20µM,.
O=C(c1c2c(nc3ccccc13)C(=O)N(C1CCCCC1)C2)N1CCN(c2ccc(F)cc2)CC1,.,.
Cc1ccccc1NCc1nc2ccccc2n1CCOc1ccccc1,.,.
COc1cc(NC(=O)COC(=O)c2ccccc2F)cc(OC)c1,.,.
CCCOc1ccc(-c2nn(-c3ccccc3)cc2/C=C2\SC(N)=NC2=O)cc1,?,.
SMILES,Cruzain inh noDet,Cruzain Triton
CCc1nc2ccccc2n1CCCCOc1ccc(Cl)cc1,.,.
O=C(Nc1nc2ccccc2s1)c1ccc(Cl)s1,?,.
CCOC(=O)N1CCC(NC(=O)c2cnn(-c3ccc(OC)cc3)c2C2CCN(C(=O)OC(C)(C)C)CC2)CC1,?,.
COc1ccc(/C=N/NC(N)=S)cc1OC(=O)c1ccccc1,?,.
CCc1ccc2occ(CC(=O)Nc3c(C(=O)Nc4ccc(Cl)cc4)oc4ccccc34)c2c1,10µM,.
Cc1ccc(CCNC(=O)c2ccc(CSCc3ccccc3Cl)o2)cc1,.,.
O=S(=O)(c1ccc(Cl)cc1)c1nc(-c2cccs2)oc1SCc1ccccc1F,?,.
CC1(C)CCC(C)(C)c2cc(C(=O)Nc3ccc(C(=O)O)cc3)ccc21,.,.
Clc1cccc(-c2noc3ncnc(NC4CCCCC4)c23)c1,.,.
O=C(NCc1ccccc1)C(=O)Nc1c2c(nn1-c1ccccc1)CSC2,?,.
Cc1nn(-c2ccccc2)c(Cl)c1/C=N/Nc1ccc(S(=O)(=O)Nc2ccccc2C(=O)O)cc1[N+](=O)[O-],?,14µM
Cn1c(=O)c(C(=O)COC(=O)c2cc(C(F)(F)F)nc3ccccc23)c(N)n(Cc2ccccc2)c1=O,.,.
CCOc1ccccc1N1CSC2=C(C#N)C(c3c(OC)ccc4ccccc34)CC(=O)N2C1 (stereo not drawn),16µM,.
CN(C(=O)CSc1cn(CC(=O)N2CCCC2)c2ccccc12)c1ccccc1,?,.
Cc1ccc(NC(=O)COC(=O)/C=C/c2cccs2)cc1,.,.
CCN(C(=O)c1cn(CC)c(=O)c2cc(OC)c(OC)cc12)c1ccc(C)c(C)c1,.,.
O=C(NCCc1ccccc1)c1cccs1,.,.
COc1ccc(-c2nnc(SCC(=O)Nc3ccc(C)c(Cl)c3)nc2-c2ccc(OC)c(OC)c2)cc1OC,.,.
CNC(=O)Oc1ccc2c(c1)C1(C)CCN(C)C1N2C (stereo not drawn),.,.
CCOc1ccc(/C=C/c2nc(C#N)c(NC3CCCCC3)o2)cc1,.,.
COc1cc2oc(=O)cc(-c3cccc(-c4ccc(C(F)(F)F)cc4)c3)c2c(OC)c1OC,.,.
Nc1c(-c2cccs2)cnn1-c1nc(-c2ccc(Cl)cc2Cl)cs1,25.1µM,.
COc1ccc(C2=C(C)C(=O)N(Cc3ccc(C(=O)Nc4ccc(C)c(C)c4)cc3)S2(=O)=O)cc1,7.9µM,.
CCn1cc(/C=N/NC(=O)c2cc3c(ccc4ccccc43)o2)c2ccccc21,7.9µM,.
O=C(COc1ccccc1Cl)N(Cc1ccco1)Cc1ccco1,.,.
SMILES,Cruzain inh noDet,Cruzain Triton
COCC(=O)NCCc1nc2ccccc2[nH]1,?,.
CCC(=O)N1CCc2cc(Br)cc(S(=O)(=O)N3CCCC(C(=O)NCc4ccc(C)cc4)C3)c21 (stereo not drawn),.,.
CCn1c2ccccc2c2nnc(SCC(=O)c3ccccc3)nc21,?,.
CCN1C(=O)c2ccccc2Sc2ccc(NC(=O)Nc3cccc([N+](=O)[O-])c3C)cc21,.,.
CC(C)(C)c1ccc(C(=O)Nc2ccc(NC(=O)c3ccc(Cl)c(Cl)c3)cc2)cc1,.,.
CCOC(=O)CSc1ncnc2c1sc1nc(N3CCOCC3)c3c(c12)CCCC3,.,.
COc1cc(NC(=O)CN2CCN(c3ccccc3)CC2)c(C)cc1[N+](=O)[O-],?,.
Cc1nnc(NCc2ccccc2)c2c1nnn2Cc1ccccc1Cl,.,.
Cc1ccc(CCNC(=O)CCSCc2ccccc2Cl)cc1,.,.
CCCCCn1c(CCNC(=O)c2cccs2)nc2ccccc21,13µM,.
Cc1ccc(NC(=O)Cn2cnc3sc(C(=O)NCCN(C)C)c(C)c3c2=O)cc1Cl,.,.
Cc1ccc(NCc2cccn2-c2nnc(N3CCC(C(=O)NCc4ccc(OC(C)C)cc4)CC3)s2)cc1,.,.
CC(C)CNC(=O)COC(=O)c1ccc([N+](=O)[O-])cc1Cl,.,.
CCCCN(CC)C(=O)CCNS(=O)(=O)c1ccc2c(c1)c(=O)n(C)c(=O)n2C,.,.
Cc1cccc(C)c1OCc1nnc(SCC(=O)Nc2ccccc2F)o1,.,.
COc1ccc(C(=O)CCC(=O)Nc2cc(C)ccc2C)cc1,.,.
CN(C)S(=O)(=O)c1ccc(N2CCCC2)c(C(=O)Nc2nc3c(ccc4ccccc43)s2)c1,7.9µM,.
O=C(Nc1ccccc1C(F)(F)F)Nc1cccc2ccccc12,25µM,.
